Measured values taken from PubChem BioAssay (Tox21).
Results filed as inconclusive are left out. Where a call stands in place of a potency, no number is given. A number with no mark means an inactive call. Activity calls are given as the source filed them. Calls follow the shape of the dose curve; as a rule, active = well fitted curve in the direction sought with a large enough effect in the repeat runs; inconclusive = weak or mixed curves; inactive = no such curve, though single readings can be large; an effect the other way counts as inactive or inconclusive.

Experiments:
[1] = molecular target: Cytochrome P450 2D6 (Homo sapiens) (UniProt P10635); test: Cytochrome P450 Family 2 Subfamily D Member 6 (CYP2D6) small molecule antagonists: luciferase reporter qHTS assay (AID 1671196); details: P450-Glo CYP2D6 enzyme assay, luciferin luminescence, 1 h; series mostly up to 115 µM; also: nearly all actives have a fitted effect of over 50% in size
Sequence of Cytochrome P450 2D6 (Homo sapiens) (P10635 whole entry, looked up): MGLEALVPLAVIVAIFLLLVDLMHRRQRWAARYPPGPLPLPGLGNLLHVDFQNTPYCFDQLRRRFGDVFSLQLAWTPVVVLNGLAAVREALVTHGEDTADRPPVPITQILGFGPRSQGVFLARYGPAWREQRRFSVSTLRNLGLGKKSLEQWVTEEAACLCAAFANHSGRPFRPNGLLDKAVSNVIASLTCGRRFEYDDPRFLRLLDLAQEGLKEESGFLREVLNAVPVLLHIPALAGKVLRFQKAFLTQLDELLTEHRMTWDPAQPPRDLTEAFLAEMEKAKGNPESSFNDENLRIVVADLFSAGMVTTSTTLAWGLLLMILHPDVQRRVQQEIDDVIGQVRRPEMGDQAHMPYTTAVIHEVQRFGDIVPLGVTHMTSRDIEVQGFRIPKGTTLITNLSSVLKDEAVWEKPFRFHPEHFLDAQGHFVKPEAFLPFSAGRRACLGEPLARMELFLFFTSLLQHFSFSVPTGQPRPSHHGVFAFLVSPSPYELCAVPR
How it was run: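 CYP2D6 activity was followed as luminescence from its luciferin product after a 1 h NADPH-driven reaction at room temperature. Enzyme-substrate mix and compound were pre-incubated for 10 min, and the signal was read 20 min after adding detection reagent.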

[2] = molecular target: Cytochrome P450 2C19 (Homo sapiens) (UniProt P33261); test: Cytochrome P450 Family 2 Subfamily C Member 19 (CYP2C19) small molecule antagonists: luciferase reporter qHTS assay (AID 1671197); details: P450-Glo CYP2C19 enzyme, luciferin luminescence, 1 h; series mostly up to 52.9 µM; also: nearly all actives have a fitted effect of over 65% in size
Sequence of Cytochrome P450 2C19 (Homo sapiens) (P33261 whole entry, looked up): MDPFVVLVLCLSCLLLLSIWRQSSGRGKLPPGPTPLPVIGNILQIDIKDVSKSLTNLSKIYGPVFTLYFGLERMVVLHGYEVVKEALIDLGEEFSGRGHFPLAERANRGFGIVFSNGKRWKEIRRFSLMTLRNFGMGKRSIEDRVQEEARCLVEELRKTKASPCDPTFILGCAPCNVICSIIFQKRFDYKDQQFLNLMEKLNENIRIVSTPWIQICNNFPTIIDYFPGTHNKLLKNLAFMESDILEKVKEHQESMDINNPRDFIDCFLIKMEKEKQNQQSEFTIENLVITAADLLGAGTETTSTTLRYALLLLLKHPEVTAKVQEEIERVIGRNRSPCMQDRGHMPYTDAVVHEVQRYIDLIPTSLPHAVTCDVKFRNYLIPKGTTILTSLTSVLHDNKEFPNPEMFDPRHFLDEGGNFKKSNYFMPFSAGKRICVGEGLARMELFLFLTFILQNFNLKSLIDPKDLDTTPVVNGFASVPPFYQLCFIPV
How it was run: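 Quantitative high-throughput screen of the Tox21 library using CYP2C19 with proluciferin substrate. Reaction: NADPH regeneration, 37C, 1 h, after 10 min compound preincubation at room temperature. Readout: luminescence.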

[3] = molecular target: Cytochrome P450 2C9 (Homo sapiens) (UniProt P11712); test: Cytochrome P450 Family 2 Subfamily C Member 9 (CYP2C9) small molecule antagonists: luciferase reporter qHTS assay (AID 1671198); details: P450-Glo CYP2C9 enzyme assay, luciferin luminescence; series mostly up to 115 µM; also: nearly all actives have a fitted effect of over 50% in size
Sequence of Cytochrome P450 2C9 (Homo sapiens) (P11712 whole entry, looked up): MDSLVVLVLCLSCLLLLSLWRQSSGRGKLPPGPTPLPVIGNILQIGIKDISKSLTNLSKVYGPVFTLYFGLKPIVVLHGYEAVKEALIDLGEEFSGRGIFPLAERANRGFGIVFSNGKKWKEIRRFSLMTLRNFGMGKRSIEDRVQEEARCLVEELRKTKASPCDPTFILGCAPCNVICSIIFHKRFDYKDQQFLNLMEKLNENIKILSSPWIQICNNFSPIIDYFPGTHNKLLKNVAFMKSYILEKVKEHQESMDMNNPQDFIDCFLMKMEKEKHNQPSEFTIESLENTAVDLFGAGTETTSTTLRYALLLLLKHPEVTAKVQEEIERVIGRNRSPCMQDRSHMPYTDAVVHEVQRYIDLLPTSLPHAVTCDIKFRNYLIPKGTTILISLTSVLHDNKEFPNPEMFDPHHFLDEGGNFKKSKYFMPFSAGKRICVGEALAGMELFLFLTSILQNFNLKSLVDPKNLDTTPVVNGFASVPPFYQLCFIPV
How it was run: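 Enzyme-substrate mix preincubated with compound 10 min at room temperature; reaction started with NADPH regeneration solution, 1 h 37C. Luminescent luciferin product read after 20 min detection reagent.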

[4] = molecular target: Cytochrome P450 1A2 (Homo sapiens) (UniProt P05177); test: Cytochrome P450 Family 1 Subfamily A Member 2 (CYP1A2) small molecule antagonists: luciferase reporter qHTS assay (AID 1671199); details: P450-Glo CYP1A2 enzyme, luciferin luminescence, 1 h; series mostly up to 53 µM; also: nearly all actives have a fitted effect of over 50% in size
Sequence of Cytochrome P450 1A2 (Homo sapiens) (P05177 whole entry, looked up): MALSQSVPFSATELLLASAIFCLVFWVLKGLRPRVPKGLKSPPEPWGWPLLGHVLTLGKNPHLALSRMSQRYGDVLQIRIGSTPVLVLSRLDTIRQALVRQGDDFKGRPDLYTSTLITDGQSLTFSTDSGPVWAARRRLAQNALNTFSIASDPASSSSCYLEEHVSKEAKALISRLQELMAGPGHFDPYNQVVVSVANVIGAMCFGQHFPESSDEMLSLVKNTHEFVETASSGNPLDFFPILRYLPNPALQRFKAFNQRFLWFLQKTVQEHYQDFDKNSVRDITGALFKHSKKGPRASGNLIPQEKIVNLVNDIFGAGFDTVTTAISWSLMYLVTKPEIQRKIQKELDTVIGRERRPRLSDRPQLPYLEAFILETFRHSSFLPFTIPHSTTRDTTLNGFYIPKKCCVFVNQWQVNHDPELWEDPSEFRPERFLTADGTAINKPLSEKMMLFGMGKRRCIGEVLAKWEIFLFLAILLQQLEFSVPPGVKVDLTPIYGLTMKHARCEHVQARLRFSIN
How it was run: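 Luminescence from luciferin formed by CYP1A2 from a proluciferin substrate, read 20 min after detection reagent. Compound was pre-incubated 10 min with enzyme-substrate, and reaction started with NADPH regeneration solution for 1 h at room temperature; furafylline control.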

[5] = molecular target: Voltage-gated inwardly rectifying potassium channel KCNH2 (Homo sapiens) (UniProt Q12809); test: Human Ether-a-go-go-Related Gene (hERG) channel small molecule antagonists: fluorescence cell-based qHTS assay (AID 1671200); details: hERG-U2OS cells, FluxOR thallium flux fluorescence; series mostly up to 76.8 µM; also: nearly all actives have a fitted effect of over 50% in size;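 as to activity change, negative = inhibition: hERG-expressing U2OS cells given a thallium stimulus after FluxOR II dye loading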
Sequence of Voltage-gated inwardly rectifying potassium channel KCNH2 (Homo sapiens) (Q12809 whole entry, looked up): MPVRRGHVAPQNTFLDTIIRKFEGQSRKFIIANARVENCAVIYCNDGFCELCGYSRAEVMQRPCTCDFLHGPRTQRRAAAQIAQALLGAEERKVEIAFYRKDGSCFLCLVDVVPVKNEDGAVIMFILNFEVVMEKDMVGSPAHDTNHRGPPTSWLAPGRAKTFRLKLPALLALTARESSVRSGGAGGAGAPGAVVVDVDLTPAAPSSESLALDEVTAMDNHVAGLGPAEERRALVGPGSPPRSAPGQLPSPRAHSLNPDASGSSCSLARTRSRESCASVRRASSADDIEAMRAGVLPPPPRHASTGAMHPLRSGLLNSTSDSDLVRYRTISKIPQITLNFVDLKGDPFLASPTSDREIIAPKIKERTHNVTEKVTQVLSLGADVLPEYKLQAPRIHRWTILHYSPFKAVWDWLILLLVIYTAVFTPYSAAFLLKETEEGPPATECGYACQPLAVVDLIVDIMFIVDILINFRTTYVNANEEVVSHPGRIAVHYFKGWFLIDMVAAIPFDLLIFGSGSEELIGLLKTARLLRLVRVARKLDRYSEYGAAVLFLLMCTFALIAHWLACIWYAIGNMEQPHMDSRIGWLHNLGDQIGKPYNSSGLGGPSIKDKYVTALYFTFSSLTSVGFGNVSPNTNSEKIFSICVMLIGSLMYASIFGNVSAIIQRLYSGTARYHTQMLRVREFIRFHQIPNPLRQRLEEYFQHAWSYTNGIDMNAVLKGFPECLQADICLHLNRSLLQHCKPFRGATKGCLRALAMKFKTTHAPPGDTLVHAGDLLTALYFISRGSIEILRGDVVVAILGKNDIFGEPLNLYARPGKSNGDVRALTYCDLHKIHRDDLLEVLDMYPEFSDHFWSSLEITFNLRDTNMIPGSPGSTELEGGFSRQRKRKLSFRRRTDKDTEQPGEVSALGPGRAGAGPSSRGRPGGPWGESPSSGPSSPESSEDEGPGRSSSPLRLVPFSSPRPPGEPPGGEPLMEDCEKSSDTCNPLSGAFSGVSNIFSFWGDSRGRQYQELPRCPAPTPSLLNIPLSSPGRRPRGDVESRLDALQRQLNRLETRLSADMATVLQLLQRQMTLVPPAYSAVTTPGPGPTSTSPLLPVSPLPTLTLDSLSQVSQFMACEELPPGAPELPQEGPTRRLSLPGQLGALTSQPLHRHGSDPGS
How it was run: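 Channel function was assessed by thallium flux. Cells seeded the previous day and kept at 37 C took up FluxOR II dye over 1 h in the dark at room temperature, then sat another 10 min before stimulation.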

[6] = molecular target: Cytochrome P450 3A4 (Homo sapiens) (UniProt P08684); test: Cytochrome P450 Family 3 Subfamily A Member 4 (CYP3A4) small molecule antagonists: luciferase reporter qHTS assay (AID 1671201); details: P450-Glo CYP3A4 enzyme, luciferin luminescence, 1 h; series mostly up to 115 µM; also: nearly all actives have a fitted effect of over 50% in size
Sequence of Cytochrome P450 3A4 (Homo sapiens) (P08684 whole entry, looked up): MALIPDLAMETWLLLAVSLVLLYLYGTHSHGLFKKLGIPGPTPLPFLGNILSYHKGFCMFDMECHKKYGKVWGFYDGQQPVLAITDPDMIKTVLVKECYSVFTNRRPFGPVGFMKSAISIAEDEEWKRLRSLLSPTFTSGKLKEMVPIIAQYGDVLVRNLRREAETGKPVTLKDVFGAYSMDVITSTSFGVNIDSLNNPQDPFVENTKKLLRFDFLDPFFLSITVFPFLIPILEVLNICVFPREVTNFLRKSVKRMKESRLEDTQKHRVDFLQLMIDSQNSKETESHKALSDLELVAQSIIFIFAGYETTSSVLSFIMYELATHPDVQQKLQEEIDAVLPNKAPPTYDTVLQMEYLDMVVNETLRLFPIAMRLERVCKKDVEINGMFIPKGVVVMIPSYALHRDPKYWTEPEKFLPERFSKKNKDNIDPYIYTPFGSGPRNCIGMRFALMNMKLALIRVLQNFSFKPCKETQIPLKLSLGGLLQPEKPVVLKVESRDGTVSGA
How it was run: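 Compounds in DMSO were pin-transferred onto CYP3A4 enzyme-substrate mix and held 10 min at room temperature. NADPH regenerating solution started the reaction for 1 h; luciferin detection reagent stopped it, and luminescence was read after 20 min.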
Potency is read from the fitted curve at half-maximal effect.

SMILES	Potency [1]	Potency [2]	Potency [3]	Potency [4]	Potency [5]	Potency [6]	activity change, negative = inhibition [1]	activity change, negative = inhibition [5]
O=c1[nH]c2ccc(Cl)cc2o1	inactive	79.6 µM (active)	inactive	10 µM (active)	inactive	inactive		
N#[N+]c1ccc2c(S(=O)(=O)[O-])cccc2c1O	31.7 µM (active)	20 µM (active)	39.9 µM (active)		inactive			
Cc1cc(C)c(N)cc1C	22.4 µM (active)	7.94 µM (active)	35.5 µM (active)	0.708 µM (active)	inactive	35.5 µM (active)		
Cc1ccc(OC(=O)c2ccccc2O)cc1	inactive	inactive	35.6 µM (active)	35.6 µM (active)		inactive		
O=C(OCC(O)CO)c1ccccc1Nc1ccnc2cc(Cl)ccc12 (centres undefined)	13.8 µM (active)	8.71 µM (active)	15.5 µM (active)		inactive			
COC(=O)CS	inactive	inactive	inactive		inactive	inactive		
C=CC(=O)[O-].C=CC(=O)[O-].[Zn+2]	34.8 µM (active)	27.6 µM (active)	61.8 µM (active)		inactive			
C1COC1	inactive	inactive	inactive	inactive	inactive	inactive		
CCOC(=O)c1ccccc1C(=C1C=C(Br)C(=O)C(Br)=C1)c1cc(Br)c(O)c(Br)c1	inactive	inactive	23.7 µM (active)		inactive			
C=C(C)CCCC(C)CCO (centres undefined)	inactive	39.9 µM (active)	39.9 µM (active)		inactive	28.3 µM (active)		
COC(=O)c1nc(Cl)c(Cl)nc1N	inactive	inactive	inactive	4.36 µM (active)	inactive	inactive		
Oc1c(I)cc(I)c2cccnc12	inactive	inactive	inactive	inactive	inactive	inactive		
C=C1CCC2CC1C2(C)C (centres undefined)	inactive	inactive	inactive	inactive	inactive	inactive		
O=C=Nc1ccc(Cl)c(Cl)c1	inactive	inactive	39.3 µM (active)	35 µM (active)	inactive	31.2 µM (active)		
CC(=O)NC1(c2cccc(F)c2)CCN(CC[C@@]2(c3ccc(Cl)c(Cl)c3)CN(c3ccccc3)C(=O)CO2)CC1	28.3 µM (active)	6.34 µM (active)	8.96 µM (active)	inactive	13.8 µM (active)	inactive		
CCCCC(CC)COP(=O)(O)O (centres undefined)	inactive	40.6 µM (active)	40.6 µM (active)	inactive	inactive	inactive		
CCC(C)COC(=O)CC(C)C (centres undefined)	inactive	inactive	71 µM (active)		inactive	inactive		
C/C=C\C/C=C/CCCCCCCCOC(C)=O	39.9 µM (active)	15.9 µM (active)	12.6 µM (active)	31.7 µM (active)		15.9 µM (active)		
CCOC(=O)c1ccc(O)c(O)c1	inactive	inactive	inactive	27.5 µM (active)	inactive	inactive		
COc1ncnc(NS(=O)(=O)c2ccc(N)cc2)c1OC	inactive	inactive	inactive	inactive	inactive	inactive		
CCCCCCC(C)(C)C(=O)O	inactive	71 µM (active)	31.7 µM (active)		inactive	inactive		
O=C(/C=C/c1ccccc1)OCCc1ccccc1	inactive	20 µM (active)	25.2 µM (active)	6.33 µM (active)	49 µM (active)	inactive		

SMILES	Potency [1]	Potency [2]	Potency [3]	Potency [4]	Potency [5]	Potency [6]	activity change, negative = inhibition [1]	activity change, negative = inhibition [5]
O=C(Cn1ccnc1[N+](=O)[O-])NCCO	inactive	inactive	inactive	inactive	inactive	inactive		
CC1(CN2CCC(n3c(=O)[nH]c4ccccc43)CC2)OCc2ccccc2-n2cccc21 (centres undefined)	2.45 µM (active)	21.9 µM (active)	13.8 µM (active)		8.49 µM (active)			
O=C1C(=O)c2ccccc2C(O)=C1C1CCC(c2ccc(Cl)cc2)CC1 (centres undefined)	inactive	inactive		inactive	inactive	inactive		
Cc1cc(O)ccc1O	inactive	25.5 µM (active)		inactive	inactive			
c1ccc2sc(SN(C3CCCCC3)C3CCCCC3)nc2c1	1.25 µM (active)	7.87 µM (active)			inactive			
O=[N+]([O-])c1cc(C2CCCCC2)c(O)c([N+](=O)[O-])c1	31.6 µM (active)	39.8 µM (active)	8.91 µM (active)		inactive	inactive		
CS(=O)(=O)c1ccc(-c2cn3ccccc3n2)cc1	27.5 µM (active)	24.5 µM (active)		0.456 µM (active)	inactive	inactive		
Cc1ccc(C(C)(C)O)cc1	inactive	inactive	inactive		inactive	inactive		
O=Cc1c2ccccc2c(Cl)c2ccccc12	inactive	inactive		1.38 µM (active)	inactive	inactive		
Cc1cccc(N(C)C(=S)Oc2ccc3c(c2)CCC3)c1	inactive	1.74 µM (active)		10.2 µM (active)	inactive	inactive		
CCOC(=O)c1ccc(OCCN2C[C@H](O)[C@@H](O)[C@H](O)[C@H]2CO)cc1	inactive	inactive	inactive		inactive	inactive		
Cc1c(C)c2c(c(C)c1OC(=O)CCC(=O)OCCO)CC[C@@](C)(CCC[C@H](C)CCC[C@H](C)CCCC(C)C)O2	inactive	inactive		27.5 µM (active)	inactive			
CCOC(=O)/C=C/C(=O)OCC	inactive	inactive	inactive		inactive	inactive		
C[C@@]12CCC[C@H]1[C@@H]1CC[C@H]3C[C@@H](O)CC[C@]3(C)[C@H]1CC2	inactive	7.76 µM (active)		inactive	inactive			
CC1=C(CC=O)C(C)(C)CCC1	inactive	inactive		inactive	inactive	31.7 µM (active)		
CN1CC(=O)N2[C@H](c3ccc4c(c3)OCO4)c3[nH]c4ccccc4c3C[C@@H]2C1=O	inactive	inactive			inactive			
C=C(C)C(=O)OCCOCCOC(=O)C(=C)C	inactive	8.94 µM (active)		15.9 µM (active)	inactive	inactive		
CC(C)=CCC1C(=O)N(c2ccccc2)N(c2ccccc2)C1=O	inactive	27.5 µM (active)			inactive			
CC(=O)N/N=C/c1ccc([N+](=O)[O-])o1	inactive	inactive	inactive		inactive	inactive		
CCC1CO1 (centres undefined)	inactive	inactive	inactive		inactive	inactive		
Cc1ccco1	34.8 µM (active)	inactive	inactive		inactive	inactive		
O=C(/C=C/c1ccc(O)c(O)c1)O[C@@H]1C[C@@](OC(=O)/C=C/c2ccc(O)c(O)c2)(C(=O)O)C[C@@H](O)[C@@H]1O	inactive	12.3 µM (active)		27.5 µM (active)	inactive	inactive		

SMILES	Potency [1]	Potency [2]	Potency [3]	Potency [4]	Potency [5]	Potency [6]	activity change, negative = inhibition [1]	activity change, negative = inhibition [5]
CC(O)c1ccccc1 (centres undefined)	inactive	inactive	inactive		inactive	inactive		
CCc1ccccc1	inactive	inactive	inactive		inactive	inactive		
C=C1c2cccc(O)c2C(O)=C2C(=O)[C@]3(O)C(O)=C(C(N)=O)C(=O)[C@@H](N(C)C)[C@@H]3[C@@H](O)[C@H]12	inactive	inactive		inactive	inactive	inactive		
CCCCN(CCCC)C(C(N)=O)c1ccc(OC)cc1 (centres undefined)	0.977 µM (active)	15.5 µM (active)			inactive			
CC1(C)S[C@@H]2[C@H](NC(=O)C(c3ccccc3)S(=O)(=O)O)C(=O)N2[C@H]1C(=O)O (some centres undefined)	inactive	inactive	inactive		inactive	inactive		
O=C1c2ccccc2C(=O)C1c1nc2ccccc2c(Br)c1O	inactive	inactive		10 µM (active)	inactive			
CC[N+](CC)(CCNC(=O)C(=O)NCC[N+](CC)(CC)Cc1ccccc1Cl)Cc1ccccc1Cl	15.5 µM (active)	inactive	inactive		inactive	inactive		
CC(=O)Oc1ccc([N+](=O)[O-])cc1CCl	inactive	inactive		inactive	inactive	inactive		
Brc1cc(Br)c(Oc2cc(Br)c(Br)cc2Br)cc1Br	inactive	13.8 µM (active)		inactive	inactive	inactive		
O=C(OC(=O)c1ccccc1)c1ccccc1	inactive	inactive	inactive		inactive	inactive		
C(=C\c1ccccc1)/c1ccccc1	inactive	44.4 µM (active)		4.99 µM (active)	inactive			
Cc1cc(=O)c2c(O)c3c(O)cc(=O)c4c3c3c(cc(O)c1c23)C(C)(C)C=4O		inactive		inactive			-16.7% [at 23.6 µM]	-4.56% [at 15.8 µM]
CCCCCCCC/C=C\CCCCCCCCO	inactive	inactive		28.2 µM (active)	inactive	inactive		
COC(=O)CCS	inactive	70.4 µM (active)	inactive		inactive	inactive		
CCCCCCCCOc1ccc(C(=O)O)cc1	inactive	49.7 µM (active)		inactive	inactive	inactive		
C[C@H]1c2cccc(O)c2C(O)=C2C(=O)[C@]3(O)C(O)=C(C(N)=O)C(=O)[C@@H](N(C)C)[C@@H]3[C@@H](O)[C@@H]21	inactive	inactive		inactive	inactive	inactive		
CC1=Nc2ccc3ccccc3c2C1(C)C	35.6 µM (active)	8.94 µM (active)		20 µM (active)	inactive	inactive		
CC(C)(c1ccccc1)c1ccccc1	58.8 µM (active)	inactive	inactive			inactive		
O=C1NC(=O)c2cc([N+](=O)[O-])ccc21	63.8 µM (active)	71.6 µM (active)		28.5 µM (active)	inactive	32 µM (active)		
C=CC(C)(CCC=C(C)C)OC(=O)CC(C)C (centres undefined)	inactive	35.6 µM (active)	35.6 µM (active)		inactive	35.6 µM (active)		
CN1C(=O)OC(C)(C)C1=O		inactive						
